A549 viability – A549 cytotoxicity, counter-screen for Nrf2 inhibitors; A549 ARE-Fluc cells, CellTiter-Fluor viability, 18-24 h; Potency, µM (highest dose often 46 µM), without a hit: top-dose activity change, negative = cytotoxicity, most hits filed as inhibitors; 390,000 compounds, 0.16% hits; note: potency is the fitted concentration of half-maximal effect; % is set by controls: 0 for no effect and ±100 for the full control effect
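Cytotoxicity counterscreen: CellTiter-Fluor fluorescence was measured in A549 ARE_Fluc cells after 18-24 h of compound exposure in a concentration series. The subsequent BugLite luminescent read reports ARE-luciferase activity.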
ALOX12 inh – blocks human arachidonate 12S-lipoxygenase; purified 12hLO, xylenol orange hydroperoxide absorbance; 580,000 compounds, 1.1% hits; AID 1671190; Potency, µM (doses to about 108 µM), for the others: top-dose activity change, negative = inhibition, hits mostly inhibitors; note: potency is the fitted concentration of half-maximal effect; % is set by controls: 0 for no effect and ±100 for the full control effect
Target sequence (P18054 whole entry, looked up): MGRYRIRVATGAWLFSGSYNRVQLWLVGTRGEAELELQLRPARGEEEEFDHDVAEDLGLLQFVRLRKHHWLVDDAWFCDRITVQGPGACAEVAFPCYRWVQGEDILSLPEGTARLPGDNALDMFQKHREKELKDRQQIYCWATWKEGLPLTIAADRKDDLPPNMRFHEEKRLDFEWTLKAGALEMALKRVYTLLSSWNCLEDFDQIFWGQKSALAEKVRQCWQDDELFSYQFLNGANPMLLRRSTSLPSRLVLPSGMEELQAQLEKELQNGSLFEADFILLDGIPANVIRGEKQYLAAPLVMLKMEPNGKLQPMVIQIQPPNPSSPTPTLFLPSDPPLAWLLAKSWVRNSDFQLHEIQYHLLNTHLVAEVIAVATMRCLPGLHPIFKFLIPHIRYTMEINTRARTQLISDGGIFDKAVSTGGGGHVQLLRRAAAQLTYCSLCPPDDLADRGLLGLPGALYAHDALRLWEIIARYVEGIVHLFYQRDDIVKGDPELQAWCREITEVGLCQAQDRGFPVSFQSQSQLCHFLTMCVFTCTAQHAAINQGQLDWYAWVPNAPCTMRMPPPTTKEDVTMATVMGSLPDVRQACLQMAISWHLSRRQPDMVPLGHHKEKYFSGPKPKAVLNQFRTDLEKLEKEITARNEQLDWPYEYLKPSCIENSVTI
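Purified human 12hLO (150 nM final) in 25 mM Hepes, 0.01% Triton X-100, pH 7.0 was preincubated 15 min at room temperature with compound. Then 40 uM arachidonic acid was added, 30 min. Hydroperoxide was read by Fe-XO absorbance ratio 573/405 nm.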
ERG-DNA inh – ERG Ets/DNA interaction inhibition. P11308. fluorescence polarization, His-ERG Ets domain / labelled DNA. Potency, µM (highest dose often 76.9 µM), inactives show at the highest dose FP activity, negative = inhibition, actives largely listed as inhibitors. 370,000 compounds, 0.028% hits. AID 624246; active = well fitted inhibition curve with a large enough effect in the polarisation, with a control signal flat; inconclusive = small, poorly fitted or top-dose-only effect, or effect the other way, or a change in a side signal; inactive = no such curve, though single readings can be large or run the other way; the % refers to the polarisation;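 note: polarization taken with two DNA probes labelled with fluorescein and Texas red; potency is the fitted concentration of half-maximal effect; % of control where 0% means no effect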
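His-tagged ERG Ets domain (1 uM in the protein solution; 300mM KCl, 50mM Tris-HCl, 1mM EDTA, 1mM DTT, pH 7.5) received compound, then a probe mix of 5 nM fluorescein-DNA and 100nM Texas-615-DNA. Fluorescence polarization was read for both dyes.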
LDHA inh – inhibitors of human lactate dehydrogenase A; P00338; purified LDHA, NADH/diaphorase-resazurin fluorescence; active compounds read low; activity change, % (values are at about 110 or 230 µM); 480,000 compounds, 0.15% hits; AID 1347041; in the data active = activity change below about -30%; inconclusive = mostly about -25% to -30%;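 note: plate controls were DMSO wells for no effect and wells without enzyme for full effect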
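Human LDH5 at 2 nM final in Tris HCl pH 7.4 with 0.06 mM NADH and 0.2 mM pyruvate, reacted 5 minutes at room temperature. Remaining NADH coupled via diaphorase/resazurin; resorufin fluorescence read at 0 and 20 minutes, normalized to enzyme-free and DMSO wells.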
Nrf2 activator – activators of Nrf2 (ARE) signaling; Potency, µM (doses to about 46.1 µM), without a hit: at the top dose activation, actives largely listed as activators; 410,000 compounds, 0.31% hits; AREc32 ARE-luciferase reporter (MCF7-derived line), luminescence, 24 h; note: potency is the fitted concentration of half-maximal effect; % of control where 0% means no effect; nearly all actives have a fitted effect of over 65% in size
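Luminescent ARE reporter assay in AREc32_Fluc cells: overnight plating at 37 deg C, 24 hr compound incubation, Steady-Glo added, 30 min RT before reading.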
Nrf2 inh – Nrf2 pathway inhibition | A549 ARE-Fluc reporter, luciferase luminescence, 18-24 h | Potency, µM (series often up to 46 µM), for inactives: top-dose activity change, negative = inhibition, usual class: inhibitors | 360,000 compounds, 2.1% hits; note: potency is the fitted concentration of half-maximal effect; % is set by controls: 0 for no effect and ±100 for the full control effect; nearly all actives have a fitted effect of over 60% in size
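Nrf2 activity is the BugLite luminescence, read 15 min after reagent at room temperature, following CellTiter-Fluor cytotoxicity readout (30 min, 37C). Compound titrations were applied for 18-24 h to 5000 A549 ARE_Fluc cells/well in 5% FBS OPTI-MEM.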
Numbers without * were called inactive; ? = inconclusive; · = no result given; [ ] = another dose, or the depositor's remark. A selection: hits, their analogues and other compounds. The true share with any hit is near 2.7%. Unless noted, calls come from the whole dose curve; as a rule, active = well fitted curve in the direction sought with a large enough effect; inconclusive = small, poorly fitted or top-dose-only effect, or another doubt; inactive = no such curve, though single readings can be large; an effect the other way counts as inactive or inconclusive.

SMILES | A549 viability | ALOX12 inh | ERG-DNA inh | LDHA inh | Nrf2 activator | Nrf2 inh
COc1ccc(C2CC(=O)Nc3c2ncn3-c2cccc(C(F)(F)F)c2)cc1OC (configuration not stated) | · | 28µM* | · | 57 | · | ·
CSc1c[n+]2c(n1C)CCC2 | -6% | 45µM* | -3% | -34* | 0% | -27%
N/C(=N\OC(=O)N1CCOCC1)c1ccc(Cl)cc1 | -13% | -12% | -6% | -3 | 7% | 4%
Oc1ccc(-c2csc(-c3cccnc3)n2)cc1O | -5% | 10% | 13% | 31 | 11% | 0%
Fc1ccc(/C=N/Nc2ccc(C(F)(F)F)cn2)cc1 | · | 31% | · | 7 | · | ·
Cc1ccccc1C(=O)N1CCC(C(=O)Nc2ccc(S(=O)(=O)N3CCCCC3)cc2)CC1 | 2% | 45µM* | -1% | -5 | 3% | ?
CN1CCN(c2ccc(NC(=O)COc3ccc(Br)cc3Br)cn2)CC1 | · | -18% | · | -3 | · | ·
Fc1cccc(NC(=S)NNc2c3ccccc3nc3ccccc23)c1 | ? | 40µM* | 4% | -5 | 5% | ?
Cc1n[nH]c(C)c1CCc1nc2c3ccccc3nc(SCC(=O)Nc3ccc(F)cc3)n2n1 | -15% | -7% | 22% | -7 | -1% | ·
CCOc1ccc(C(c2c(C)[nH]n(-c3ccccc3)c2=O)c2c(C)[nH]n(-c3ccccc3)c2=O)cc1OC | 1% | 50µM* | -2% | 7 | 18% | 13%
Cc1ccc2occ(CC(=O)Nc3ccc(S(=O)(=O)N4CCC(C)CC4)cc3)c2c1 | -13% | 1% | 3% | -2 | 0% | 26µM*
COc1ccc(CC(=O)N2N=C(c3ccccc3)CC2(O)C(F)(F)F)cc1 (configuration not stated) | · | ? | · | -6 | · | ·
CCCc1cc(-c2n[nH]c(C(=O)OCC)c2-c2cscn2)c(O)cc1O | -12% | 1% | -2% | 3 | -1% | 29µM*
COc1ccc(CN2Cc3[nH]cnc3C[C@H]2C(=O)NCc2ccccc2)c2ccccc12 | · | -12%[176 µM] | · | · | · | ·
CN(Cc1ccccc1)C(=O)COC(=O)c1ccccc1-c1nc2ccccc2s1 | · | ? | · | -3 | · | ·
C=CCNC(=O)c1cc(-c2cccc(C)c2)nc2ccccc12 | · | ? | · | 17 | · | ·
Clc1cccc(-c2nc(CSc3ncn[nH]3)co2)c1 | · | -16% | · | -1 | · | ·
CCC(C)[C@H](NC(=O)Nc1cc(-c2n[nH]c(=O)c3ccccc23)ccc1C)C(=O)OC (some centres not stated) | · | ? | · | 6 | · | ·
CNC(=S)N/N=C(\C)c1cccc(C(F)(F)F)c1 | 3% | 22µM* | 3% | 4 | 7% | -21%
Cc1ccc(CN2CCc3c(OCc4ccc(F)cc4)cccc3C2=O)cc1 | 3% | -16% | 18% | -3 | 2% | ?
O=C(NCCCn1ccnc1)c1cc2nc(-c3ccc(Br)cc3)cc(C(F)(F)F)n2n1 | ? | -50% | -2% | 6 | 2% | 21µM*
Cc1ccc(-c2cc(Nc3ccccc3C(F)(F)F)nc(C)n2)cc1 | · | 16µM* | · | -9 | · | ·
O=C(NCC1CC1)c1ccc(-n2ccnc2)c2ccoc12 | · | 10µM* | · | 0 | 4% | ·
O=C(NNC(=S)NC(=O)c1cccc([N+](=O)[O-])c1)c1ccc(Br)cc1 | 0% | 40µM* | -1% | -5 | 2% | -6%
O=C(Nc1cc(C(=O)Nc2ccc(S(=O)(=O)O)cc2S(=O)(=O)O)cc(C(=O)Nc2ccc(S(=O)(=O)O)cc2S(=O)(=O)O)c1)Nc1cc(C(=O)Nc2ccc(S(=O)(=O)O)cc2S(=O)(=O)O)cc(C(=O)Nc2ccc(S(=O)(=O)O)cc2S(=O)(=O)O)c1 | · | 27% | · | -38* | · | ·
SMILES | A549 viability | ALOX12 inh | ERG-DNA inh | LDHA inh | Nrf2 activator | Nrf2 inh
Nc1cc(C(F)(F)F)ccc1NCCc1ccccn1 | -17% | -14% | 30% | 0 | 13µM* | -4%
COC(CNC(=O)c1ccc(-n2c(=S)[nH]c3ccccc3c2=O)cc1)OC | 0% | 0% | -3% | -7 | -1% | -8%
Cc1ccc(CN(C)C(=O)Cc2n[nH]c(=O)c3ccccc23)c(C)c1 | · | 4% | · | -1 | · | ·
Cc1sc2ncn(CCC(=O)NCc3ccccc3CN(C)C)c(=O)c2c1C | · | -28% | · | -4 | · | ·
COc1ccc(Cn2c(O)c(C=Nc3ccc(O)cc3)c3ccccc3c2=O)cc1 | ? | -17% | 8% | 8 | 0% | ?
CCNC(=O)O[C@@H]1CO[C@H]2[C@@H]1OC[C@@H]2NC(=S)Nc1ccc(N(C)C)cc1 | · | 112µM* | · | · | · | ·
Cc1ccc(-c2cc(=O)c3cc(Cl)cc(Cl)c3o2)cc1 | · | ? | · | -6 | · | ·
Cc1cccc(N2CCN(C(=O)CNC(=O)c3cccc([N+](=O)[O-])c3)CC2)c1C | -3% | 0% | -5% | -3 | 0% | 23µM*
Cc1ccc(NC(=O)C(C)C)cc1Cl | · | 4% | · | -11 | · | ·
c1ccc2c(c1)ncn2Cc1nnc2sc(-c3ccncc3)nn12 | 3% | 0% | 6% | 15 | 0% | 11%
COC(=O)/C(=C\c1cccnc1)NC(=O)c1ccc(OCc2ccccc2)cc1 | -2% | 13% | 6% | -2 | 0% | 16µM*
CS(=O)(=O)N1CC2(CCN(Cc3c[nH]c4ccccc34)C2)Cc2ccccc21 (configuration not stated) | · | -4%[6.33 µM] | · | · | · | ·
S=C(NC1CCCCC1)N1CCOCCOCCN(C(=S)NC2CCCCC2)CCOCCOCC1 | ? | ? | 21% | -4 | 0% | 16µM*
O=C1NC(c2ccccc2)Nc2c1sc(=S)n2-c1ccccc1 (configuration not stated) | -2% | 45µM* | -4% | -2 | 5% | ?
O=C(O)CCC(=O)N1N=C(c2c(-c3ccccc3)c3cc(Cl)ccc3[nH]c2=O)CC1c1ccco1 (configuration not stated) | -7% | -11% | -2% | -4 | -1% | 14%
CCCn1c(/C=C/c2ccco2)nc2ccccc21 | -3% | ? | 13% | 1 | ? | ?
Cn1c(-c2ccccc2)cnc1NCc1ccc(-c2ccccc2)cc1 | -7% | ? | -7% | -10 | 1% | -22%
CCc1cc(=O)oc2c(C)c(OCC(=O)N3CCCc4ccccc43)ccc12 | 1% | 0% | -5% | -3 | 2% | 12µM*
O=C1c2cccc(O)c2C(=O)c2c(O)cccc21 | · | 34% | · | · | · | ·
CC(OC(=O)c1cccc(O)c1)C(=O)NC(=O)NC1CCCC1 (configuration not stated) | · | -27% | · | 11 | · | ·
CC1CN(c2ncnc3c2c(-c2ccccc2)cn3-c2ccc(F)cc2)CC(C)O1 (configuration not stated) | ? | -26% | 1% | -7 | 3% | 18µM*
Cn1c(=O)c2cc(NC(=S)NC3CCCCC3)ccc2n1C/C=C/c1ccccc1 | · | 40µM* | · | 2 | 0% | ·
Cc1ccc(-c2nnc(N3CCCCCC3)c3ccccc23)cc1 | ? | 1% | -7% | -3 | 0% | 23µM*
CCC(C)NC(=O)Cc1csc(NC(=O)Nc2ccccc2)n1 (configuration not stated) | · | ? | · | 6 | · | ·
Cc1oc2cc(OC(=O)c3ccco3)ccc2c(=O)c1-c1ccccc1 | · | 10% | · | -15 | · | ·
CCCCN1C(=O)c2ccc(C(=O)OCc3csc(Nc4ccc(C)cc4)n3)cc2C1=O | · | ? | · | 6 | · | ·

Source: PubChem BioAssay (National Center for Advancing Translational Sciences (NCATS))
